CYP2C9 inhib – human CYP2C9 inhibition. CYP2C9 Supersomes, luciferin-H conversion, luminescence. P11712. 96,000 tested, 20% active. AID 777. inhibition, % at 5 µM;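 active = blocking of liver enzyme CYP2C9 beyond about 50% at 5 µM, limit read from the data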
CYP2C19 inh – blocks human cytochrome P450 2C19 | P33261 | CYP2C19 Supersomes, luciferin-H EGE luminescence, 30 min | inhibition, % at 5 µM | 96,000 tested, 21% active;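 active = CYP2C19 inhibition above a set limit at 5 µM in the primary screen, cut at about 50% in these data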;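 note: plate controls were negative control wells for no effect and 2.5 mM tranylcypromine positive control for full effect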
PLAP act – activators of human placental alkaline phosphatase. P05187. purified PLAP enzyme, luminescent substrate read-out; hits give high values. activation fold at 20 µM. 96,000 tested, 1.2% active. AID 696; in the data active = activation fold above about 2
Target sequence (P05187 whole entry, looked up): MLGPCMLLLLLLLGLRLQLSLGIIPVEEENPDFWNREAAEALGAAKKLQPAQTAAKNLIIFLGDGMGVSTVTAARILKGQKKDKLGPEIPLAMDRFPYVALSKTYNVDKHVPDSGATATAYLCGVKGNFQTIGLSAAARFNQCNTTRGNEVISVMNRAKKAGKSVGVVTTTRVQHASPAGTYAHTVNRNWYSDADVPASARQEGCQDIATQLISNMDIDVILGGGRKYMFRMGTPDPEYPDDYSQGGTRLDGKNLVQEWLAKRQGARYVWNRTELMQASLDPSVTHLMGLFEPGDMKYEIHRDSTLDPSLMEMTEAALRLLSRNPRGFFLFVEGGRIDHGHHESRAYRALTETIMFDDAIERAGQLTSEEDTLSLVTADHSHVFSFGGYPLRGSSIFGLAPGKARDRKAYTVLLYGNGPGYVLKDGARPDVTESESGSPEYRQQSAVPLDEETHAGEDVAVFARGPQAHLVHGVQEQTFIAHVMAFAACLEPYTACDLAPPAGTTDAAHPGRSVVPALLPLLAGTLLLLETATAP
CYP2C19 act – activators of human cytochrome P450 2C19; AID 1025; activation factor at 5 µM; 96,000 tested, under 10 active; recombinant CYP2C19, luciferin-H EGE luminescence; hits give high values; 0 = fully inhibited enzyme, 1 = untreated enzyme; P33261;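 active = activation factor of at least 2 at 5 µM in the primary screen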;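 note: 0 = wells with 2.5 mM tranylcypromine and 1 = vehicle-only wells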
CYP2C9 act – CYP2C9 (human) activation. P11712. recombinant CYP2C9, luciferin-H conversion, luminescence; hits give high values; factor 1 = untreated enzyme, 0 = blocked. activation factor at 5 µM. 96,000 tested, 1.4% active. AID 1024;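 active = activation factor of 2 or more for CYP2C9 at a 5 µM dose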;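 note: 0 = sulfaphenazole-blocked wells and 1 = vehicle-only wells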
Starred values were filed as active, the others as inactive; . = not tested or not shown. Only some compounds are listed: those with a hit (about 31% of all), similar ones and a draw of the others.

SMILES	CYP2C9 inhib	CYP2C19 inh	PLAP act	CYP2C19 act	CYP2C9 act
COc1ccccc1CN(Cc1cc2c(C)ccc(C)c2[nH]c1=O)Cc1nnnn1Cc1ccco1	80*	60*	0.9	0.4	0.2
CCC(=O)N1CCc2cc(S(=O)(=O)CCC(=O)Nc3ccc(F)c(F)c3)ccc21	52*	28	0.8	0.7	0.5
Cn1c(=O)c2cc(S(=O)(=O)N3CCN(c4cccc(C(F)(F)F)c4)CC3)ccc2n(C)c1=O	25	47	0.9	0.5	0.7
COc1ccc(N2CS(=O)(=O)/C(=C/N(C)C)C2=O)cc1	-4	-2	1.1	1	1
Cn1c(=O)[nH]c(=O)c2c1nc(N1CCOCC1)n2CC(O)COc1ccccc1 (stereo unspecified)	75*	18	1	0.8	0.2
Cc1ccc2nc(SCC(=O)NC(=O)NCc3ccco3)[nH]c2c1	71*	80*	2*	0.2	0.3
CCOC(=O)c1cc2sccc2n1CC(=O)N1CCCC1	24	44	1.1	0.6	0.8
CC1CCCC(NC(=O)CC2Nc3ccccc3NC2=O)C1C (stereo unspecified)	-38	20	1	0.8	1.4
CCOC(=O)c1ccccc1NC(=O)CSc1nnc(COc2ccccc2)n1CC	2	89*	1.5	0.1	1
Cc1onc(-c2ccccc2Cl)c1C(=O)N1C=CC(C(F)(F)F)=NCC1	21	38	0.9	0.6	0.8
CCOc1ccc(C(=O)C2CCN(CC(=O)Nc3ccccc3N3CCOCC3)CC2)cc1	96*	99*	1.5	0	0
COC(=O)c1cc(OC)c(OC)cc1NC(=O)CC1CCCCC1	51*	23	1.5	0.8	0.5
Cc1ccc(C)c(C(=O)NCc2ccncc2)c1	54*	46	1.1	0.5	0.5
Cc1ccc(C2=[N+]([O-])C(C)N(O)C2(C)C)o1 (stereo unspecified)	3	8	1.5	0.9	1
CN1C(=O)NC(c2ccccc2)C2=C1CN(c1ccc3ccccc3c1)C2=O (stereo unspecified)	4	-6	1	1.1	1
CCC(OC(=O)c1cccs1)C(=O)NC1CCCCC1 (stereo unspecified)	28	75*	1	0.2	0.7
O=C(COC(=O)c1ccc(S(=O)(=O)Nc2ccccc2)cc1)NCc1ccco1	75*	42	1.1	0.6	0.2
O=C(CN1CCOCC1)Nc1ccccc1C(=O)O	6	-8	0.9	1.1	0.9
CCn1c(SCC(=O)N2CCN(S(=O)(=O)c3ccccc3)CC2)nnc1-c1cccs1	-5	1	1.1	1	1
Cc1cc2oc(C(=O)NCc3ccc4c(c3)OCO4)c(C)c2cc1C	55*	49	0.9	0.5	0.4
O=C(CCCc1ccccc1)N1CCc2ccccc21	59*	78*	0.9	0.2	0.4
COC(=O)c1ccc(NC(=O)CN(C)S(=O)(=O)c2ccc(OC)c(C)c2)cc1	-18	26	1.1	0.7	1.2
Cc1ccc(S(=O)(=O)/C(C#N)=C/c2c(N3CCOCC3)nc3ccccn3c2=O)cc1	49	17	1.3	0.8	0.5
CC1CCC(C(=O)NC(C(=O)NCc2cccnc2)C(C)C)CC1 (stereo unspecified)	66*	41	1.1	0.6	0.3
CCc1ccc(C(=O)COC(=O)c2cccc(N3C(=O)c4c(C)nc5ccccc5c4C3=O)c2)cc1	36	-5	1.2	1	0.6
SMILES	CYP2C9 inhib	CYP2C19 inh	PLAP act	CYP2C19 act	CYP2C9 act
CCCCn1nnnc1SCC(=O)Nc1ccc(F)cc1	71*	97*	0.7	0	0.3
CCN(CC)C(=O)N1CCC(NC(=O)c2ccc(C(C)(C)C)cc2)CC1	-26	-2	1.3	1	1.3
COc1cc(/C=N/NC(=O)CCc2c(C)n[nH]c2C)cc(OC)c1OC	33	55*	1.6	0.4	0.7
COc1cc(S(=O)(=O)NC2CCCC2)ccc1Cl	-202	94*	0.7	0.1	3*
COc1ccc(/C=C(\C#N)c2nc3ccc(C)cc3[nH]2)cc1Oc1ccc(C(F)(F)F)cc1[N+](=O)[O-]	-9	0	0.9	1	1.1
COc1ccc(-c2cn3nc4c(nc3n2)CCCC4)cc1	-8	42	1	0.6	1.1
COC(=O)/C=C1/N/C(=N\c2nc(C)cc(C)n2)N(c2ccc(C)c(C)c2)C1=O	28	0	1.8	1	0.7
CC1CN=C(N(C(=O)Nc2ccccc2)c2ccc(S(=O)(=O)N3CCOCC3)cc2)S1 (stereo unspecified)	46	7	0.9	0.9	0.5
Cc1ccc(NC(=S)NCC2CCCO2)cc1 (stereo unspecified)	-14	23	1	0.8	1.1
CCCN1Cc2cccc(C(=O)Nc3ccc4c(c3)OCO4)c2C1=O	60*	10	0.8	0.9	0.4
Cc1ccccc1CSc1nnc(NC(=O)C2COc3ccccc3O2)s1 (stereo unspecified)	13	10	1.1	0.9	0.9
COc1ccc(OC)c(S(=O)(=O)NC2CCCCC2)c1	20	30	0.9	0.7	0.8
COCCNC(=O)C1c2ccccc2C(=O)N(CCOC)C1c1ccc(F)cc1 (stereo unspecified)	-10	-16	1.1	1.2	1.1
CCOC(=O)c1c(C)nc2sc(C(=O)Nc3ccccc3)c(N)c2c1-c1ccc(OC)cc1	82*	76*	1.4	0.2	0.2
Cc1cc(NC(=O)COC(=O)C2COc3ccccc3O2)no1 (stereo unspecified)	12	7	1.1	0.9	0.9
CCOc1cc(/C=C2\C(=O)N(c3nc(-c4ccc(Br)cc4)cs3)N=C2c2ccccc2)ccc1O	87*	25	0.6	0.7	0.1
COc1ccc(OC)c(S(=O)(=O)N2CCC(C(=O)NCC3CCCO3)CC2)c1 (stereo unspecified)	-61	-10	1	1.1	1.6
CCCCN(CC)CCCNC(=O)Cn1nc(Cc2cccnc2)c2ccccc2c1=O	11	2	0.8	1	0.9
O=C(Nc1ccc2c(c1)OCCO2)C1CCCN(S(=O)(=O)c2cccs2)C1 (stereo unspecified)	47	42	0.9	0.6	0.5
CC(C)(C)c1ccccc1NC(=O)c1ccco1	32	53*	1.1	0.5	0.7
Cn1c(NC(=O)CCC2CCCCC2)cc(=O)n(C)c1=O	67*	74*	0.9	0.3	0.3
Cc1[nH]n(-c2ccccc2)c(=O)c1/C=N/c1ccccn1	8	8	2.1*	0.9	0.9
Cc1ccc(CSCCNC(=O)CCSc2ccccc2)cc1	65*	26	0.8	0.7	0.3
O=C1Nc2c(c(=O)[nH]c(=O)n2-c2ccccc2)C1(Nc1ncccn1)C(F)(F)F (stereo unspecified)	2	4	1	1	1
CCCOc1ccc(C(=O)N2CCCc3ccccc32)cc1	69*	93*	1.2	0.1	0.3

Source: PubChem BioAssay (Sanford-Burnham Center for Chemical Genomics)
